The list is not random: actives were taken first. Their share in the collection is about 2.9%.
FXN GAA850 act = FXN promoter activators, primary screen, cell-based, luciferase luminescence, HEK293 lucGAA850. 0.56% of 360,000 active. HEK293 lucGAA850 FXN promoter luciferase reporter, 24 h; percent of 10 µM SAHA response. activation, % at 6 µM. AID 540364, 2011;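 active = activation above the average of all compounds screened plus 3 SD, cutoff fixed separately per campaign, cut at about 7.5% in these data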;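 also: 0% = DMSO wells and 100% = 10 µM SAHA wells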
SMARCA2 activ = SMARCA2 (BRM) function activators, primary screen, cell-based, luminescence, high throughput; activation, % at 9.1 µM; AID 652017, 2013; 1% of 370,000 active; MG213 cells, MMTV-luciferase reporter, dexamethasone, overnight; in the data active = activation above about 7.8%;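 also: 0% = vehicle wells and 100% = reference activator wells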
FAS TE block = FAS thioesterase domain inhibitors, primary screen, biochemical, fluorescence intensity, uHTS. 0.67% of 360,000 active. recombinant FAS-TE, OMFH fluorogenic substrate, fluorescence endpoint. inhibition, % at 15 µM. AID 602261, 2012. Fatty acid synthase (Homo sapiens), P49327;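 active = compounds whose normalised, plate-corrected inhibition of enzyme fluorescence in the single-dose primary screen is 50% or more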;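 also: 0% = DMSO with enzyme and 100% = substrate without enzyme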
Target sequence (P49327 whole entry, looked up, the tested form may be a part): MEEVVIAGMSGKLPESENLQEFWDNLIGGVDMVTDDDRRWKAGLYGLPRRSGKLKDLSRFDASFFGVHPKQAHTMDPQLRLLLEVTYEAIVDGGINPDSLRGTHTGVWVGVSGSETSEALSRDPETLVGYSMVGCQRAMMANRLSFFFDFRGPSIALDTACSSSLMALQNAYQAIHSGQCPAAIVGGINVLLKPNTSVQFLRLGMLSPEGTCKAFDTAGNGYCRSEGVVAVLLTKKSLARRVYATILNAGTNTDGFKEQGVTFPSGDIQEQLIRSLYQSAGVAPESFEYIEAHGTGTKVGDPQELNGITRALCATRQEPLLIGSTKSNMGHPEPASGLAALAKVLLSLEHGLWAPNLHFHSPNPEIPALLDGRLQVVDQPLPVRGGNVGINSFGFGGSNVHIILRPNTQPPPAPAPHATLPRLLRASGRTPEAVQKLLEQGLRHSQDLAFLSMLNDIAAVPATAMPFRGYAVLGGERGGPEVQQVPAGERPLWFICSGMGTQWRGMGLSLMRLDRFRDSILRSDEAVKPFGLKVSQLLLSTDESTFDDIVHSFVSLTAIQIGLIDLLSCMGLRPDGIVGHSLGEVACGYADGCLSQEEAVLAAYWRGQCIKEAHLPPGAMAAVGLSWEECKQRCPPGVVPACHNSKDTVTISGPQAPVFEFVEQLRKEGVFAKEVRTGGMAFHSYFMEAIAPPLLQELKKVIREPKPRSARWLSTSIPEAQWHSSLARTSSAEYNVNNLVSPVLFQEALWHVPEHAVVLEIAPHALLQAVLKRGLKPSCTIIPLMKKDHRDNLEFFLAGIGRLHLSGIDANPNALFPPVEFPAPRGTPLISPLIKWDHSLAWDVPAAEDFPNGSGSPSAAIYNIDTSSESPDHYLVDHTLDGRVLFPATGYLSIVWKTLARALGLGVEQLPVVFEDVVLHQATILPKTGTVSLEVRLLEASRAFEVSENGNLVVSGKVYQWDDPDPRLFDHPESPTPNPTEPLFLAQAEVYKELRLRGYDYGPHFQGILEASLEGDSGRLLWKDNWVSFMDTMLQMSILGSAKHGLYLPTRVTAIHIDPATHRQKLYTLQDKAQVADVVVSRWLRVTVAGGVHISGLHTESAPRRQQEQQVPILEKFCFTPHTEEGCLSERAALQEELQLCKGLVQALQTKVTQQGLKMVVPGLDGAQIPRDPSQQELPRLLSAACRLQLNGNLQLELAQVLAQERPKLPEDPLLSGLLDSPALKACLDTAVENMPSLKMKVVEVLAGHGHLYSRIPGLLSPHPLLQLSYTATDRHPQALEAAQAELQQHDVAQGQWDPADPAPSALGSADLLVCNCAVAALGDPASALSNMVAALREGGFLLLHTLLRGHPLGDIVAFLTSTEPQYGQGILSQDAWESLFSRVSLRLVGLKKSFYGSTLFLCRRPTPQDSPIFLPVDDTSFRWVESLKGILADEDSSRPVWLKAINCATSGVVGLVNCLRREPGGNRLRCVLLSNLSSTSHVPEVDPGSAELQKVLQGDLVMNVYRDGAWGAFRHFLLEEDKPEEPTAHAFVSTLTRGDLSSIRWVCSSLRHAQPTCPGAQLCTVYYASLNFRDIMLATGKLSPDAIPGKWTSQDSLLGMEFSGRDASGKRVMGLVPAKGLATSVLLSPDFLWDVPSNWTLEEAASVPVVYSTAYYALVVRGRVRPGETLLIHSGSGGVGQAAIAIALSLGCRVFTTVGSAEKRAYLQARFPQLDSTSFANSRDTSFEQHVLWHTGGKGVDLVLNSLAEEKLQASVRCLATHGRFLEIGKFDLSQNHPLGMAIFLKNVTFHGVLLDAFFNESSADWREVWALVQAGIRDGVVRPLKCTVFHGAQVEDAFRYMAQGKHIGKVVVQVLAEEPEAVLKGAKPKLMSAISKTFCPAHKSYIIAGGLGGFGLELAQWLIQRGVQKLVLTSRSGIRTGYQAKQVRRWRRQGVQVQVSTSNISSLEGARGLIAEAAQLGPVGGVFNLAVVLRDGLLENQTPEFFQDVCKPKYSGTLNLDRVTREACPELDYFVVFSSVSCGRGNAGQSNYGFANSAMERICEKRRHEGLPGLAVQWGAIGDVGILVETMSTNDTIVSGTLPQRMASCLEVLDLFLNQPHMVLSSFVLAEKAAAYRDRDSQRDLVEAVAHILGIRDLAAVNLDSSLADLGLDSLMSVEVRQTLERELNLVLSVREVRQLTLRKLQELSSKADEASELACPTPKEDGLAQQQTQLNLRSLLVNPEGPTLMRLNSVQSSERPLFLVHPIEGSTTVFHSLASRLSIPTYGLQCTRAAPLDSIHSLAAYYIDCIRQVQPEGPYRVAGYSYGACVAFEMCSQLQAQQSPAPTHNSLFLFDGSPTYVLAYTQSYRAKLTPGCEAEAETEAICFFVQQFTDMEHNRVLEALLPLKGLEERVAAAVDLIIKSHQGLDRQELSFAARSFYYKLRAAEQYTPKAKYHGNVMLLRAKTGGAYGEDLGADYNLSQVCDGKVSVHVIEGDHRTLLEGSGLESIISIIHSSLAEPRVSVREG
proKLK7 act = proKLK7 zymogen activators, primary screen, biochemical, fluorescence intensity. Kallikrein-7 (Homo sapiens), P49862. purified proKLK7, EDANS-DABCYL substrate fluorescence; 100% is mature enzyme control, 0% vehicle. activation, % at 7 µM. 0.9% of 370,000 active. AID 652039, 2013;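 active = activation above the mean of all tested compounds plus 3 SD, computed per campaign excluding outliers beyond control limits, cut at about 13% in these data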
proKLK7 act conf = proKLK7 zymogen activators, confirmation, biochemical, fluorescence intensity, triplicate. purified proKLK7, EDANS-DABCYL substrate fluorescence; scaled: vehicle 0, mature enzyme 100. shares compounds with proKLK7 act. AID 686949, 2013. 68% of 3,200 active. activation, % at 7 µM;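 active = activation, as change over the incubation, above the mean of all tested compounds plus 3 SD, cut at about 13% in these data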
EDANS-DABCYL int = EDANS-DABCYL substrate optical interference, artefact control for kallikrein-7 zymogen activator project, biochemical, fluorescence intensity, high throughput; 80% of 3,200 active; no enzyme, 4 h; solvent 0%, active enzyme control 100%; AID 686952, 2013; shares compounds with proKLK7 act; activation, % at 7 µM;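 active = activation above the all-compound mean plus 3 SD, ignoring values outside control-based bounds, cut at about 4.8% in these data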;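 also: value is the 4 h activation minus the activation read at time zero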
K7 EDANS ctr = counter-screen for kallikrein-7 activators: EDANS-DABCYL interference, dose response; EDANS-DABCYL peptide fluorescence interference, no enzyme; 20% of 250 active; AID 720493; EC50, µM; shares compounds with proKLK7 act;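 active = compounds that raise the fluorescence signal in this interference counterscreen, with EC50 at or below 10 µM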;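 also: intact quenched peptide substrate alone read at 355 nm excitation and 520 nm emission; signal is fluorescence gain from T0 to T4 after four hours at room temperature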
* = called active by the depositor; x = no result given.

SMILES | FXN GAA850 act | SMARCA2 activ | FAS TE block | proKLK7 act | proKLK7 act conf | EDANS-DABCYL int | others
O=C(NNC(=S)Nc1ccc(Cl)cc1)c1cccs1 | 2 | 0 | -6 | 5 | x | x
CCN(CC)CCNC(=O)c1cc2c(-c3cccc(OC)c3)nn(C)c2s1 | 1 | 0 | -3 | 24* | 6 | 6.9*
Cc1ccc(-c2cc(C(=O)NCc3ccco3)c3ccccc3n2)s1 | 5 | 1 | 6 | 16* | 22* | 65*
CC1=C(C(=O)Nc2ccccn2)C(c2cccnc2)n2nnnc2N1 (centres undefined) | 0 | 6 | -5 | 21* | 5 | 5.8*
CCCc1cc(NCC2CCCO2)n2c(nc3ccccc32)c1C#N (centres undefined) | -2 | 0 | -3 | 17* | -54 | -54
CC1(C)Cc2c(c(N3CCOCC3)nc3sc(-c4ccc(C(=O)O)o4)c(N)c23)CO1 | 0 | 0 | -4 | 46* | 22* | 23*
Cc1ccc2c(c1)N(CC(=O)NCCCc1ccccc1)C(=O)c1cccnc1O2 | -2 | 3 | 27 | 0 | x | x
Cc1ccc(NC(=O)C(NC2CCCc3ccccc32)c2ccccc2)cc1Cl (centres undefined) | 3 | 2 | 18 | 0 | x | x
CCOC(=O)c1[nH]c2ccc(C)cc2c1N | 2 | 6 | -6 | -4 | x | x
O=C(O)c1ccc(C=NN=Cc2ccco2)cc1 | 3 | -1 | -3 | -1 | x | x
CC1CN(S(=O)(=O)c2cccc(C(=O)Nc3ccc4c(c3)CCC4)c2)CC(C)O1 (centres undefined) | 1 | -4 | 14 | 0 | x | x
COC(=O)C1CCN(C(=O)c2cc(-c3ccco3)nc3ccccc23)CC1 | 2 | 0 | -1 | 48* | 36* | 27* | K7 EDANS ctr=>70
CCn1c2ccccc2c2cc(NC(=O)CN3CCCC3)ccc21 | 4 | -2 | -3 | 82* | -1 | -1
Cc1c(O)c(CN(C)C)cc2c1oc(=O)c1ccccc12 | 3 | -1 | -5 | 0 | x | x
COc1ccc(-c2cc3ccccc3c(=O)o2)cc1 | x | 4 | 24 | 21* | -29 | -29
CC1=C(C(=O)OCc2ccccc2)C(c2cccc(Cl)c2Cl)NC(=O)N1CCCCCC(=O)O (centres undefined) | 2 | 0 | 7 | 0 | x | x
CC(C)(C)NC(=O)COC(=O)c1cc(S(=O)(=O)N2CCCCC2)ccc1N1CCOCC1 | 2 | 1 | -8 | 0 | x | x
O=C(COC(=O)c1ccco1)c1ccc(F)cc1 | 1 | 6 | 0 | 0 | x | x
CNc1nc(-c2ccccc2)cc(C)c1S(C)(=O)=O | 5 | -3 | 7 | 20* | 4 | -2
COCCCNC(=O)C[C@H]1C[C@H](C(=O)N2CCCCC2)[C@@]2(C)c3[nH]c4cc(-c5ccco5)ccc4c3CCN2C1=O | 0 | -3 | -2 | 170* | 88* | 114*
Cc1cc(=O)oc2c3c(cc(OCC(=O)N4CCC[C@H]4C(=O)O)c12)OC(C)(C)CC3 | 0 | 1 | -4 | 35* | 66* | 64*
CCCCCCCCN1[C@@H](CC(=O)O)c2cc(C(F)(F)F)ccc2S1(=O)=O | 1 | 0 | 6 | -1 | x | x
CCN(C(=O)COC(=O)c1ccccc1NCCO)C1CCS(=O)(=O)C1 (centres undefined) | 2 | -1 | -2 | 25* | 32* | 35*
CCCCN(CC)C(=O)c1cc2cc3ccc(OC)cc3nc2o1 | 5 | 2 | 24 | 13* | -5 | 0
CC1(C)CC(=O)C(C=Nc2cccnc2/N=C/C2=C(O)CC(C)(C)CC2=O)=C(O)C1 | 2 | -1 | 12 | 25* | -7 | -4
SMILES | FXN GAA850 act | SMARCA2 activ | FAS TE block | proKLK7 act | proKLK7 act conf | EDANS-DABCYL int | others
O=C(CCNC(=O)c1ccc([N+](=O)[O-])cc1)NCCCN1CCCC1=O | 1 | -2 | -2 | 0 | x | x
CCOC(=O)c1ccccc1OC(=O)CS(=O)c1ccccc1[N+](=O)[O-] (centres undefined) | 0 | -3 | 0 | 0 | x | x
CCOC(=O)[C@H]1[C@H]2COc3cc(OC)ccc3[C@@H]2N2C(=O)c3cc(OC)ccc3NC(=O)[C@@]12C | -11 | -1 | -2 | 1 | x | x
Cc1ccc(C(=O)Oc2cccc(-n3cnnn3)c2)cc1 | 0 | 2 | 31 | 0 | x | x
C[C@]12c3[nH]c4cc(-c5ccco5)ccc4c3CCN1C(=O)[C@@H](CC(=O)NCc1cccc(C(F)(F)F)c1)C[C@@H]2C(=O)N1CCOCC1 | 0 | 1 | 13 | 16* | -1 | -2
CCc1ccc(N=CC23c4ccccc4C(c4ccccc42)C2C(=O)N(c4ccc(OC)cc4)C(=O)C23)cc1 (centres undefined) | -3 | -3 | 38 | 0 | x | x
COc1ccc([N+](=O)[O-])cc1/C=N/NC(=O)CNC(=O)C(c1ccccc1)c1ccccc1 | 0 | -5 | 50 | 0 | x | x
O=c1c(-c2ccc(O)cc2)coc2cc(OC3OC(CO)C(O)C(O)C3O)ccc12 (centres undefined) | 1 | 2 | -8 | 1 | x | x
CCOC(=O)CC(=O)CSc1nc(C)cc(C)c1C#N | 0 | -3 | 3 | 41* | 61* | 74*
Cc1ccc(F)cc1C(=O)N1CCOCC1c1cc(C(=O)NCc2ccccc2)no1 (centres undefined) | 0 | -2 | 1 | 0 | x | x
CN1CCN(c2nc(-c3ccccc3)c3cc(Cl)ccc3n2)CC1 | 2 | -3 | 10 | -1 | x | x
COc1cc2ccccc2cc1C(=O)Nc1ccc(Cl)cn1 | 7 | 1 | -1 | 0 | x | x
O=C(Nc1cccnc1Cl)c1ccc(Cl)cc1 | 3 | 3 | 1 | 0 | x | x
COCCCn1c(=NC(=O)c2ccncc2)c(C#N)cc2c(=O)n3cccc(C)c3nc21 | -3 | 3 | 6 | 15* | 30* | 47*
COC(=O)CSc1ccccc1C(=O)OC | 0 | -2 | -11 | 55* | 84* | 83*
C=CCNC(=O)CSc1ncc2c(n1)-c1c(csc1SC)CC2 | 0 | -2 | 1 | 46* | 59* | 69*
Cc1cc(N/C=C\c2nnnn2-c2ccccc2)no1 | 2 | 3 | 1 | 0 | x | x
CCc1cc2c(nc1CC)CCCN2C | x | -3 | x | 30* | -47 | -46
COc1cccc(C(Nc2ccccn2)c2oc(CO)cc(=O)c2O)c1 (centres undefined) | 0 | 2 | -7 | 0 | x | x
COc1ccc(OC)c(/C=C/C(=O)OCC(=O)N2CCCCC2)c1 | 0 | 0 | -6 | 22* | 14* | 14*
COc1ccc(N(CC(=O)Nc2cccc(C(=O)O)c2)S(=O)(=O)c2c(C)noc2C)cc1 | -1 | -3 | -5 | 17* | -1 | 0
